Measured values reported in PubChem BioAssay (NCI).
Compounds without any hit were thinned out: in the full panel of roughly 83,000, 20% have a hit.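 In brief: 96-well plates, 48 h treatment, single concentration, percent growth endpoint.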 Unmarked numbers belong to inactive results. Activity calls are given as the source filed them. Rule for the calls: active = growth percent below 10; inactive = the rest.

Tests used:
Assay in all cases: NCI-60 one-dose screen, 48 h (100 = growth as untreated, 0 = no growth, -100 = all killed)
Details in all cases: 10 µM unless noted
T-47D breast = tested on: T-47D breast
BT-549 breast = tested on: BT-549 breast
MDA-MB-435 melanoma = tested on: MDA-MB-435 melanoma
SW-620 colon = tested on: SW-620 colon
MCF7 breast = tested on: MCF7 breast
HCT-116 colon = tested on: HCT-116 colon
HCC-2998 colon = tested on: HCC-2998 colon
KM12 colon = tested on: KM12 colon

SMILES	growth (T-47D breast)	growth (BT-549 breast)	growth (MDA-MB-435 melanoma)	growth (SW-620 colon)	growth (MCF7 breast)	growth (HCT-116 colon)	growth (HCC-2998 colon)	growth (KM12 colon)
N#Cc1c(-c2ccccc2)cc(-c2ccccc2)n(CCCCCC(=O)Nc2ccccc2N)c1=O	48.3%	49.5%	92.1%	86.2%	68.4%	58.1%	80.5%	55.3%
O=C(/C=C/c1ccccc1)c1cccc(OCCCOc2cccc(C(=O)/C=C/c3ccccc3)c2)c1	72.1%	92%	101%	54.2%	11.3%	-81.3% (active)	42.2%	25.7%
COc1cccc([C@H]2c3[nH]c4ccccc4c3C[C@H]3C(=O)N(CCCCCCC(=O)NO)CC(=O)N23)c1	31.5%	77.9%	61.2%	57.4%	53.7%	35.3%	68.2%	78.9%
Fc1ccc(Nc2nc3nonc3nc2Nc2ccc(I)cc2)cc1	-26.7% (active)	-6.04% (active)	4.78% (active)	11.2%	1.98% (active)	3.42% (active)	9.77% (active)	2.12% (active)
CN(C)CCNC(=O)c1cccc(-c2cnc3ccc(-c4ccc5c(c4)OCO5)nn23)c1	75.2%	80.7%	86%	52.8%	27.1%	5.58% (active)	77.3%	17.6%
CCOC(=O)c1cc(C(=O)c2cc(OC)c(OC)c(OC)c2)n2ccc(-c3ccncc3)cc12	84.1%	90.6%	106%	105%	107%	76.3%	115%	100%
C/C(=N/O)c1ccc(F)cc1	91.4%	88.2%	112%	48.6%	54.3%	51.9%	130%	106%
N=C(N)c1ccc(-c2ccc(-c3cc(Cl)cc(Cl)c3)o2)o1	-58.3% (active)	88.8%	-92.8% (active)	-87.4% (active)	-77.6% (active)	-69.4% (active)	-77.8% (active)	-78.9% (active)
Oc1c(Cl)cc(Cl)c2ccc(Cn3cc(-c4ccc(C(F)(F)F)cc4)nn3)nc12	55.4%	77.7%	59.5%	7.74% (active)	29.4%	8.81% (active)	105%	101%
C=C(C)[C@@H]1CC[C@]2(C(=O)N3CCN(C)CC3)CC[C@]3(C)[C@H](CC[C@@H]4[C@@]5(C)CC(=C/c6ccncc6)/C(=N/O)C(C)(C)[C@@H]5CC[C@]43C)[C@@H]12	71.9%	82.7%	86.6%	72.8%	66.8%	56.1%	82.7%	72.1%
CCCCCCCCCCCCCCCCCCOc1ccccc1CC(=O)NCC[N+]1(C)CCCC1	69.9%	67.2%	67.4%	64.7%	53.1%	55.9%	32.7%	18.9%
COc1ccc(C(=O)Nc2ncc(Cc3ccc(F)cc3)s2)cc1	33.6%	40.4%	2.51% (active)	31%	12.3%	13.1%	8.19% (active)	3.05% (active)
CCn1cc(C(=O)N/N=C/c2cccs2)c(=O)c2cc(F)c(N3CCNC(C)C3)c(F)c21 (stereo not drawn)	77.8%	61.6%	92.2%	-16.8% (active)	-77.4% (active)	94.5%	28.6%	83.5%
CCN(CC)c1nc(SCc2ccccc2Cl)ncc1C	86.3%	134%	108%	105%	106%	94.2%	106%	108%
CCOC(=O)C(=Cc1cccc(Br)c1)C(=O)OCC	1.63% (active)	28%	23.7%	25.9%	11%	14%	101%	11.9%
COC(=O)[C@H]1CCCN1C[C@@H](O)CN1C(=O)/C(=C\c2cc(OC)c(OC)c(OC)c2)c2ccccc21	86.7%	111%	96.5%	95.7%	70.5%	92.8%	102%	98.9%

SMILES	growth (T-47D breast)	growth (BT-549 breast)	growth (MDA-MB-435 melanoma)	growth (SW-620 colon)	growth (MCF7 breast)	growth (HCT-116 colon)	growth (HCC-2998 colon)	growth (KM12 colon)
CCCCC[C@@H]1Cc2cc(O)c(C(=O)O)c3c2[C@H](C[C@]2(OC[C@@H](CC(=O)[C@@](C)(CC)C(=O)OC)[C@@H]2C)O3)O1	98.5%	121%	117%	111%	99.3%	111%	133%	105%
N#C/C(=C\c1ccc2ccccc2c1)c1cc2ccccc2[nH]1	32.9%	59.8%	-19% (active)	15.8%	14.4%	16.8%	60.4%	25.5%
C=C(CNCCc1ccc(O)cc1)[C@@H]1CC[C@]2(CO)CC[C@]3(C)[C@H](CC[C@@H]4[C@@]5(C)CCC(NCCO)C(C)(C)[C@@H]5CC[C@]43C)[C@@H]12 (stereo partly drawn)	-64.2% (active)	-68.1% (active)	-92.1% (active)	-82.4% (active)	-72.3% (active)	-92.5% (active)	-84.3% (active)	-25.8% (active)
O=C(Cn1cc(CN2CCCCCC2)nn1)Nc1ccc2c(ccn2Cc2ccccc2)c1	69.8%	86.9%	96.6%	96.9%	90.2%	95%	97.6%	93.8%
CC(C)CCNC(=O)Cn1cccc(NC(=O)OCc2ccccc2)c1=O	104%	110%	115%	108%	95.1%	110%	103%	107%
CCCCCC(=O)OCC(=O)O[C@@H]1C[C@]2(C(C)C)O[C@@]1(C)[C@@H]1CC[C@@H](C)[C@H]1[C@@H]2OC(=O)/C=C/c1ccccc1	21.4%	12.6%	99.4%	48.9%	26.8%	74%	88.5%	85%
C[C@@H]1CCC[C@H]1CC(N)C(=O)O (stereo partly drawn)	106%	106%	98.6%	102%	91.7%	95.7%	103%	106%
O=C1/C(=C/c2cccs2)SC(=S)N1CCCN1CCOCC1	67.4%	102%	92.1%	101%	73.8%	87.8%	112%	96.8%
COc1ccc(OC)c(C(=O)/C=C/c2cc3c(c(OC)c2OC)OCO3)c1	70.6%	65.6%	63.2%	68.8%	31.4%	43.6%	86.3%	55%
O=C(Nc1nn(-c2ccc(Cl)cc2Cl)nc1-c1ccccc1)c1ccccc1	103%	119%	95.3%	105%	105%	84.3%	108%	80.8%
CC[C@@H](C(=O)[C@@H](C)[C@@H](O)[C@H](C)[C@@H]1O[C@@H]([C@@H](CC)C(=O)NCCc2ccc(F)cc2)CC[C@@H]1C)C1O[C@]2(C=CC(=O)[C@]3(CC[C@@](C)([C@H]4CC[C@](O)(CC)[C@H](C)O4)O3)O2)[C@H](C)C[C@@H]1C (stereo partly drawn)	15%	54.1%	39.3%	40.4%	18.4%	16.9%	63.8%	42.6%
COc1cc(-c2cc(-c3cccs3)c(C#N)c(N3CCOCC3)n2)cc(OC)c1OC	89%	75.8%	92.8%	4.28% (active)	61.9%	51.7%	86.4%	105%
CCCCC(=O)c1ccco1	79.4%	102%	98.8%	97%	90.9%	91.6%	94.3%	106%
CCc1n(Cc2ccc3ccccc3c2)cc[n+]1Cc1ccc2ccccc2c1	-10.2% (active)	-2.05% (active)	-22.1% (active)	16%	2.44% (active)	4.69% (active)	-6.82% (active)	-52.2% (active)
CN([O-])c1nc(N(C)[O-])nc(N2CCOCC2)n1.CN([O-])c1nc(N(C)[OH2+])nc(N2CCOCC2)n1.[Fe+3]	93% [100 µM]	85.8% [100 µM]	-30.5% [100 µM] (active)	58.3% [100 µM]	90.1% [100 µM]	65.8% [100 µM]	114% [100 µM]	33.6% [100 µM]
